Values joined by “and” are separate entries in the source; they are usually repeats but may differ in a detail not shown here. Equal entries are not always repeated. Among all 5,500 compounds or so, about 2,000 (36%) were called active. Roughly 18% stayed inconclusive and do not appear here. Rule as the data show it: active = normalized growth mostly below about 0.91 (no sharp cut-off); inconclusive = no clear call, values can overlap the other calls; inactive = mostly above about 0.92. The list shows a part of the results.
Experiment: chemical genetic growth profiling, strain panel (AID 1159580);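 also: tested at 20 µM; growth read once vehicle control cultures reached saturation at 30 °C; 1 = growth at the plate median or of vehicle wells; lower values mean less growth of the strain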
Conditions: S. cerevisiae deletion strains, growth OD

Measured: normalized growth

COc1ccc(C(Cl)=C(c2ccc(OC)cc2)c2ccc(OC)cc2)cc1
inactive: locus YAL021C, strain ccr4, hits give low values 1.04 | locus YAL026C, strain drs2, hits give low values 1.03 | locus YAL030W, strain snc1, hits give low values 1.03 | locus YBL061C, strain skt5, hits give low values 0.992 | locus YBR009C, strain hhf1, hits give low values 1.01 | locus YBR021W, strain FUR4, hits give low values 0.994 | locus YBR023C, strain chs3, hits give low values 0.993 | locus YBR171W, strain sec66, hits give low values 1.03 | locus YBR229C, strain ROT2, hits give low values 1.01 | locus YBR231C, strain swc5, hits give low values 1.03 | locus YBR279W, strain paf1, hits give low values 0.984 | locus YCL011C, strain gbp2, hits give low values 1.02 | locus YCL016C, strain dcc1, hits give low values 0.985 | locus YCL029C, strain bik1, hits give low values 1.01 | locus YCL061C, strain MRC1, hits give low values 1.03 | locus YCL069W, strain vba3, hits give low values 1.03 | locus YCR088W, strain abp1, hits give low values 1.02 | locus YDL005C, strain med2, hits give low values 1.03 | locus YDL035C, strain GPR1, hits give low values 0.989 | locus YDL040C, strain nat1, hits give low values 1.03 | locus YDL074C, strain BRE1, hits give low values 1.03 | locus YDL101C, strain DUN1, hits give low values 1.03 | locus YDL134C, strain PPH21, hits give low values 0.981 | locus YDL185W, strain tfp1, hits give low values 1.01 | locus YDL192W, strain arf1, hits give low values 1.02 | locus YDR001C, strain nth1, hits give low values 1.02 | locus YDR069C, strain doa4, hits give low values 0.993 | locus YDR101C, strain arx1, hits give low values 0.997 | locus YDR137W, strain rgp1, hits give low values 0.97 | locus YDR150W, strain NUM1, hits give low values 1.01 | locus YDR159W, strain sac3, hits give low values 1.01 | locus YDR162C, strain NBP2, hits give low values 1 | locus YDR195W, strain ref2 1.06 | locus YDR297W, strain sur2, hits give low values 1.02 | locus YDR318W, strain mcm21, hits give low values 1.01 | locus YDR334W, strain swr1, hits give low values 1.04 | locus YDR335W, strain msn5, hits give low values 1 | locus YDR388W, hits give low values 1.03 | locus YDR392W, strain spt3, hits give low values 1 | locus YDR502C, strain sam2, hits give low values 1.01 | locus YEL003W, strain gim4, hits give low values 1.03 | locus YEL037C, strain rad23, hits give low values 1.03 | locus YEL061C, strain CIN8 (second series), hits give low values 1.06 | locus YEL061C, strain CIN8, hits give low values 1.01 | locus YER015W, strain faa2, hits give low values 1.03 | locus YER016W, strain bim1, hits give low values 0.971 | locus YER110C, hits give low values 1.03 | locus YER111C, strain swi4, hits give low values 1.03 | locus YER155C, strain BEM2 (second series), hits give low values 1.03 | locus YER155C, strain BEM2, hits give low values 1.02 | locus YER167W, strain BCK2, hits give low values 1.01 | locus YFR010W, strain ubp6, hits give low values 1.02 | locus YGL078C, strain dbp3, hits give low values 1.01 | locus YGL086W, strain mad1, hits give low values 0.998 | locus YGL167C, strain pmr1, hits give low values 1.01 | locus YGL173C, strain kem1, hits give low values 1.03 | locus YGL227W, strain vid30, hits give low values 1.02 | locus YGL240W, strain doc1, hits give low values 1.05 | locus YGL248W, strain PDE1, hits give low values 1.03 | locus YGL253W, strain hxk2, hits give low values 0.999 | locus YGR135W, strain pre9, hits give low values 1.04 | locus YGR252W, strain gcn5, hits give low values 1.04 | locus YHR013C, strain ard1, hits give low values 1.04 | locus YHR027C, strain rpn1, hits give low values 0.989 | locus YHR030C, strain SLT2, hits give low values 1.01 and 0.939 | locus YHR079C, strain IRE1 (second series), hits give low values 1.02 | locus YHR079C, strain IRE1, hits give low values 0.963 | locus YHR094C, strain hxt1, hits give low values 1.03 | locus YHR129C, strain ARP1, hits give low values 1.02 | locus YHR142W, strain chs7, hits give low values 1.06 | locus YHR200W, strain rpn10, hits give low values 1.02 | locus YIL066C, strain RNR3, hits give low values 1 | locus YIL073C, strain SPO22, hits give low values 1.03 | locus YIL125W, strain kgd1, hits give low values 1.01 | locus YIR030C, strain dcg1, hits give low values 1.02 | locus YJL092W, strain hpr5, hits give low values 1.02 | locus YJL095W, strain BCK1 (second series), hits give low values 1.03 | locus YJL095W, strain BCK1, hits give low values 1.06 and 0.963 | locus YJL115W, strain asf1, hits give low values 1.02 | locus YJL129C, strain trk1, hits give low values 1.04 | locus YJL134W, strain LCB3, hits give low values 1.01 | locus YJL154C, strain vps35, hits give low values 1.03 | locus YJL164C, strain tpk1, hits give low values 1.01 | locus YJL166W, strain qcr8, hits give low values 1.04 | locus YJL168C, strain set2, hits give low values 1.03 | locus YJL187C, strain SWE1 (second series), hits give low values 1.04 | locus YJR043C, strain POL32, hits give low values 0.999 | locus YJR066W, strain TOR1, hits give low values 0.965 | locus YJR075W, strain HOC1, hits give low values 1.03
